According to PubChem BioAssay AID1159580 (chemical genetic matrix, 2015):
Where “and” joins values, the source holds several entries; their conditions need not be identical. Identical values can stand only once. Hit rate of the full screen: of about 5,500 compounds, about 2,000 (36%) were called active. Not shown: some 18% with an inconclusive outcome. Rule as the data show it: active = normalized growth mostly below about 0.91 (no sharp cut-off); inconclusive = no clear call, values can overlap the other calls; inactive = mostly above about 0.92. The list shows a part of the results.

Assay: chemical genetic growth profiling, strain panel (AID 1159580);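 also: tested at 20 µM; growth read once vehicle control cultures reached saturation at 30 °C; 1 = growth at the plate median or of vehicle wells; lower values mean less growth of the strain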
Details: growth OD

Measured: normalized growth

O=C(/C=C/c1ccc(O)cc1)c1ccc(O)cc1O
active: S. cerevisiae deletion strains, locus YKR001C, strain vps1, hits give low values 0.887 | S. cerevisiae deletion strains, locus YLR371W, strain rom2, hits give low values 0.9
inactive: S. cerevisiae deletion strains, locus YJR075W, strain HOC1, hits give low values 0.985 and 0.976 | S. cerevisiae deletion strains, locus YKL009W, strain mrt4, hits give low values 0.947 | S. cerevisiae deletion strains, locus YKL068W, hits give low values 0.95 | S. cerevisiae deletion strains, locus YKL085W, strain MDH1 (second series), hits give low values 0.965 | S. cerevisiae deletion strains, locus YKL085W, strain MDH1, hits give low values 0.965 | S. cerevisiae deletion strains, locus YKL160W, strain elf1, hits give low values 0.988 | S. cerevisiae deletion strains, locus YKL190W, strain CNB1, hits give low values 0.993 | S. cerevisiae deletion strains, locus YKR026C, strain gcn3, hits give low values 1.01 | S. cerevisiae deletion strains, locus YKR091W, strain srl3, hits give low values 1.01 | S. cerevisiae deletion strains, locus YLL001W, strain dnm1, hits give low values 1.01 | S. cerevisiae deletion strains, locus YLL026W, hits give low values 1 | S. cerevisiae deletion strains, locus YLL041C, strain sdh2, hits give low values 1.01 | S. cerevisiae deletion strains, locus YLR027C, strain aat2, hits give low values 0.978 | S. cerevisiae deletion strains, locus YLR039C, strain RIC1, hits give low values 0.942 | S. cerevisiae deletion strains, locus YLR058C, strain SHM2, hits give low values 1.01 | S. cerevisiae deletion strains, locus YLR102C, strain apc9, hits give low values 0.953 | S. cerevisiae deletion strains, locus YLR113W, strain HOG1, hits give low values 0.927 | S. cerevisiae deletion strains, locus YLR221C, strain rsa3, hits give low values 0.987 | S. cerevisiae deletion strains, locus YLR258W, strain gsy2, hits give low values 1.01 | S. cerevisiae deletion strains, locus YLR262C, strain YPT6 (second series), hits give low values 1.02 | S. cerevisiae deletion strains, locus YLR262C, strain YPT6, hits give low values 1.02 | S. cerevisiae deletion strains, locus YLR268W, strain sec22, hits give low values 0.957 | S. cerevisiae deletion strains, locus YLR320W, strain mms22, hits give low values 1.01 | S. cerevisiae deletion strains, locus YLR330W, strain CHS5, hits give low values 0.985 | S. cerevisiae deletion strains, locus YLR342W, strain FKS1 (second series), hits give low values 0.981 | S. cerevisiae deletion strains, locus YLR342W, strain FKS1, hits give low values 1 | S. cerevisiae deletion strains, locus YLR357W, strain rsc2, hits give low values 0.997 | S. cerevisiae deletion strains, locus YLR370C, strain arc18, hits give low values 1.02 | S. cerevisiae deletion strains, locus YLR384C, strain iki3, hits give low values 1.01 | S. cerevisiae deletion strains, locus YLR418C, strain cdc73, hits give low values 0.86 | S. cerevisiae deletion strains, locus YML016C, strain PPZ1, hits give low values 0.986 | S. cerevisiae deletion strains, locus YML032C, strain rad52, hits give low values 0.984 | S. cerevisiae deletion strains, locus YML120C, strain ndi1, hits give low values 0.995 | S. cerevisiae deletion strains, locus YML124C, strain tub3, hits give low values 0.964 | S. cerevisiae deletion strains, locus YMR058W, strain fet3, hits give low values 1.02 | S. cerevisiae deletion strains, locus YMR078C, strain ctf18, hits give low values 0.954 | S. cerevisiae deletion strains, locus YMR125W, strain sto1, hits give low values 0.992 | S. cerevisiae deletion strains, locus YMR129W, hits give low values 1.03 | S. cerevisiae deletion strains, locus YMR205C, strain PFK2, hits give low values 0.967 | S. cerevisiae deletion strains, locus YMR223W, strain ubp8, hits give low values 0.967 | S. cerevisiae deletion strains, locus YMR231W, strain pep5, hits give low values 1.01 | S. cerevisiae deletion strains, locus YMR263W, strain SAP30, hits give low values 0.989 | S. cerevisiae deletion strains, locus YMR307W, strain GAS1, hits give low values 1.08 | S. cerevisiae deletion strains, locus YNL067W, strain RPL9B, hits give low values 1.01 | S. cerevisiae deletion strains, locus YNL071W, strain lat1, hits give low values 0.996 | S. cerevisiae deletion strains, locus YNL128W, strain TEP1, hits give low values 0.964 | S. cerevisiae deletion strains, locus YNL153C, strain GIM3, hits give low values 1.03 | S. cerevisiae deletion strains, locus YNL175C, strain NOP13, hits give low values 0.979 | S. cerevisiae deletion strains, locus YNL183C, strain NPR1, hits give low values 0.944 | S. cerevisiae deletion strains, locus YNL197C, strain WHI3, hits give low values 0.992 | S. cerevisiae deletion strains, locus YNL209W, strain ssb2, hits give low values 1 | S. cerevisiae deletion strains, locus YNL224C, strain SQS1, hits give low values 0.976 | S. cerevisiae deletion strains, locus YNL233W, strain BNI4, hits give low values 0.975 | S. cerevisiae deletion strains, locus YNL248C, strain rpa49, hits give low values 1.04 | S. cerevisiae deletion strains, locus YNL250W, strain rad50, hits give low values 0.961 | S. cerevisiae deletion strains, locus YNL271C, strain bni1, hits give low values 0.965 | S. cerevisiae deletion strains, locus YNL298W, strain CLA4, hits give low values 0.99 | S. cerevisiae deletion strains, locus YNL307C, strain MCK1, hits give low values 0.968 | S. cerevisiae deletion strains, locus YNL322C, strain KRE1 (second series), hits give low values 1 | S. cerevisiae deletion strains, locus YNR049C, strain mso1, hits give low values 1.01 | S. cerevisiae deletion strains, locus YNR052C, strain pop2, hits give low values 1.01 | S. cerevisiae deletion strains, locus YOL012C, strain htz1 1.77 | S. cerevisiae deletion strains, locus YOL147C, strain pex11, hits give low values 0.969 | S. cerevisiae deletion strains, locus YOR001W, strain rrp6, hits give low values 1.02 | S. cerevisiae deletion strains, locus YOR061W, strain CKA2, hits give low values 0.988 | S. cerevisiae deletion strains, locus YOR069W, strain VPS5, hits give low values 0.976 | S. cerevisiae deletion strains, locus YOR070C, strain gyp1, hits give low values 1 | S. cerevisiae deletion strains, locus YOR080W, strain dia2, hits give low values 1.01 | S. cerevisiae deletion strains, locus YOR083W, strain WHI5 (second series), hits give low values 0.982 | S. cerevisiae deletion strains, locus YOR083W, strain WHI5, hits give low values 0.974 | S. cerevisiae deletion strains, locus YOR106W, strain vam3, hits give low values 0.988 | S. cerevisiae deletion strains, locus YOR136W, strain idh2, hits give low values 0.974 | S. cerevisiae deletion strains, locus YOR144C, strain elg1, hits give low values 0.99 | S. cerevisiae deletion strains, locus YOR184W, strain ser1, hits give low values 0.93 | S. cerevisiae deletion strains, locus YOR231W, strain MKK1, hits give low values 0.874 | S. cerevisiae deletion strains, locus YOR265W, strain rbl2, hits give low values 1.02 | S. cerevisiae deletion strains, locus YOR270C, strain vph1, hits give low values 1.04 | S. cerevisiae deletion strains, locus YOR290C, strain snf2, hits give low values 0.976 | S. cerevisiae deletion strains, locus YOR316C, strain cot1, hits give low values 0.962 | S. cerevisiae deletion strains, locus YPL051W, strain arl3, hits give low values 0.975 | S. cerevisiae deletion strains, locus YPL055C, strain LGE1, hits give low values 0.977 | S. cerevisiae deletion strains, locus YPL078C, strain atp4, hits give low values 0.99 | S. cerevisiae deletion strains, locus YPL106C, strain sse1, hits give low values 0.982 | S. cerevisiae deletion strains, locus YPL240C, strain hsp82, hits give low values 1.01 | S. cerevisiae deletion strains, locus YPL256C, strain CLN2, hits give low values 0.877 | S. cerevisiae deletion strains, locus YPR119W, strain clb2, hits give low values 0.949 | S. cerevisiae deletion strains, locus YPR141C, strain kar3, hits give low values 0.972 | S. cerevisiae deletion strains, locus YPR163C, strain tif3, hits give low values 0.976 | S. cerevisiae deletion strains, locus YPR167C, strain met16, hits give low values 0.966 | S. cerevisiae deletion strains, strain wtn01, hits give low values 0.94 | S. cerevisiae strains, strain wild type, hits give low values 0.991
